Assay results as given in the supplement of paper PMC11732987, “Enantioselective OTUD7B fragment discovery through chemoproteomics screening and high-throughput optimisation” (Communications Chemistry, 2025).

Key:
Test in all cases: log2 ratio of Biotin-Ahx-Ub-VS probe labelling (fragment/DMSO); higher = less target engagement (more negative = stronger competition), active = hit call of the paper (q ≤ 0.05, log2 ratio ≤ -1)
Details in all cases: compound concentration: 200 uM; treatment time: 3 h
USP9X = USP9X (UniProt Q93008)
How it was run: (§1)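 Using Biotin-Ahx-Ub-VS at 0.5 µM final for 1 h, DUBs were labelled in HEK293T lysate (495 µg per sample) that had first been treated in triplicate with fragment at 200 µM or vehicle for 3 h. NeutrAvidin enrichment, LysC and trypsin digestion and diaPASEF LC-MS/MS followed. Spectronaut label-free quantities were global-median-normalised. Values are average log2 fragment/vehicle ratios by unpaired t-test, using proteins with ≥2 unique peptides.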

UniProt O00487 = biological target: UniProt O00487
How it was run: as §1

UniProt O00507 = biological target: UniProt O00507
How it was run: as §1

UniProt P51784 = biological target: UniProt P51784
How it was run: as §1

UniProt Q5T2D3 = biological target: T1, UniProt Q5T2D3
T1 sequence (whole entry): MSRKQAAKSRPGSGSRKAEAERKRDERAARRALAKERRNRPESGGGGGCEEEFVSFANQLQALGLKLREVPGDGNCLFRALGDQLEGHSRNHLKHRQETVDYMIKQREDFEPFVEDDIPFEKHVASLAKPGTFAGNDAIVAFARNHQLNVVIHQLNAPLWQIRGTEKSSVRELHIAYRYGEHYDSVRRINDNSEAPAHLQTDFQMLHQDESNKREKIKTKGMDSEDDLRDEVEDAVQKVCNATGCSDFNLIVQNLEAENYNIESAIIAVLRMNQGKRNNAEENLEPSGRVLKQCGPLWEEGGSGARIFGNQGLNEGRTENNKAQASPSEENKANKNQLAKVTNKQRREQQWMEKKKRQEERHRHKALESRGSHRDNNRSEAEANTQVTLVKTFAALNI
How it was run: as §1

UniProt Q8TE49 = biological target: T2, UniProt Q8TE49
T2 sequence (whole entry): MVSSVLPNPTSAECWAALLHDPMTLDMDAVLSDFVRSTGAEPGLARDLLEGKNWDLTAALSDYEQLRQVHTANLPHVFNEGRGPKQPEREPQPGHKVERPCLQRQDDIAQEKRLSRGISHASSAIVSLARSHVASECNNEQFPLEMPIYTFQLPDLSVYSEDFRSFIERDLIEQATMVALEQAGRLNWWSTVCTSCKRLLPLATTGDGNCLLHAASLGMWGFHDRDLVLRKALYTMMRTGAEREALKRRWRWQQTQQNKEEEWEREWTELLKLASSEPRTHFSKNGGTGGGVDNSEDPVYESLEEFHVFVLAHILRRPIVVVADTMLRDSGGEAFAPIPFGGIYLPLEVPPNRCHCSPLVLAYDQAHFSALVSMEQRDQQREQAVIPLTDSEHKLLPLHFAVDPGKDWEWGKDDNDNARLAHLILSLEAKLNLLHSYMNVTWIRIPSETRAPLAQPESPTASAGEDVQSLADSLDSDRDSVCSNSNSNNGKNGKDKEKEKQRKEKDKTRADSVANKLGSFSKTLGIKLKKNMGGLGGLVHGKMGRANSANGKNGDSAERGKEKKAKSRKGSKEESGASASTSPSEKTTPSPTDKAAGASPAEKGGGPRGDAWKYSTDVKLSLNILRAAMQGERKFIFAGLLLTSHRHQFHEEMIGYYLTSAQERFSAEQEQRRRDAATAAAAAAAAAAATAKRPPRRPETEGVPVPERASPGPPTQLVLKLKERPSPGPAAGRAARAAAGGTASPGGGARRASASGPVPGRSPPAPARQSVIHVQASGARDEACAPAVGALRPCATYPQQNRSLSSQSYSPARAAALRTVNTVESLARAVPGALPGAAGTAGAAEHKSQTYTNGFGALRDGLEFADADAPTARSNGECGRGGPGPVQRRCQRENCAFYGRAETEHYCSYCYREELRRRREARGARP
How it was run: as §1

UniProt Q9P2H5 = biological target: T3, UniProt Q9P2H5
T3 sequence (whole entry): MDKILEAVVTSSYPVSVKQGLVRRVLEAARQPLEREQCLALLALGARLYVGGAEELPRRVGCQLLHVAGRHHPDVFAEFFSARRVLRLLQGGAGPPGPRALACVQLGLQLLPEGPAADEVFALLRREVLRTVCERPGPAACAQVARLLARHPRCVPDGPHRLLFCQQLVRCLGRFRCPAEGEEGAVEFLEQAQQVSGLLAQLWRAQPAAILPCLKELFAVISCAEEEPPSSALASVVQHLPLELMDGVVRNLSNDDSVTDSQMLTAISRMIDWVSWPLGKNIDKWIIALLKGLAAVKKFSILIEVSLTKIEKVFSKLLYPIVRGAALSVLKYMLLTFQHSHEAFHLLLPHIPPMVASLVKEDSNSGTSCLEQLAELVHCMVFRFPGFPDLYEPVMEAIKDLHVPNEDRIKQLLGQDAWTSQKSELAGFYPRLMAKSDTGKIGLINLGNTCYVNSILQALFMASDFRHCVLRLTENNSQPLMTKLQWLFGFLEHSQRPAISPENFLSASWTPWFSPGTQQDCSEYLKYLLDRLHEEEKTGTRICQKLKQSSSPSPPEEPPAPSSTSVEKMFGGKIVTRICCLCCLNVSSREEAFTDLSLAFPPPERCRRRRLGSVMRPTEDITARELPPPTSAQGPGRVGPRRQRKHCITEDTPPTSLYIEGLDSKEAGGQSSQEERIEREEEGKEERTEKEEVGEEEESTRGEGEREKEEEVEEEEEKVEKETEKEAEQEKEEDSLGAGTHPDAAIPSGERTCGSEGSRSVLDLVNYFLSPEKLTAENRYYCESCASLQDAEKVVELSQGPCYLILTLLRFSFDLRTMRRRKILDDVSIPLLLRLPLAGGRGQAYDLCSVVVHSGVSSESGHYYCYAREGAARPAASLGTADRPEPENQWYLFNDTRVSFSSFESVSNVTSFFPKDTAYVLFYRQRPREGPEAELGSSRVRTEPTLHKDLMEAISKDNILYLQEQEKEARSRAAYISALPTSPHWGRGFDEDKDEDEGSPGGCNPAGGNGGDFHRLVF
How it was run: as §1

UniProt Q9UGI0 = biological target: T4, UniProt Q9UGI0
T4 sequence (whole entry): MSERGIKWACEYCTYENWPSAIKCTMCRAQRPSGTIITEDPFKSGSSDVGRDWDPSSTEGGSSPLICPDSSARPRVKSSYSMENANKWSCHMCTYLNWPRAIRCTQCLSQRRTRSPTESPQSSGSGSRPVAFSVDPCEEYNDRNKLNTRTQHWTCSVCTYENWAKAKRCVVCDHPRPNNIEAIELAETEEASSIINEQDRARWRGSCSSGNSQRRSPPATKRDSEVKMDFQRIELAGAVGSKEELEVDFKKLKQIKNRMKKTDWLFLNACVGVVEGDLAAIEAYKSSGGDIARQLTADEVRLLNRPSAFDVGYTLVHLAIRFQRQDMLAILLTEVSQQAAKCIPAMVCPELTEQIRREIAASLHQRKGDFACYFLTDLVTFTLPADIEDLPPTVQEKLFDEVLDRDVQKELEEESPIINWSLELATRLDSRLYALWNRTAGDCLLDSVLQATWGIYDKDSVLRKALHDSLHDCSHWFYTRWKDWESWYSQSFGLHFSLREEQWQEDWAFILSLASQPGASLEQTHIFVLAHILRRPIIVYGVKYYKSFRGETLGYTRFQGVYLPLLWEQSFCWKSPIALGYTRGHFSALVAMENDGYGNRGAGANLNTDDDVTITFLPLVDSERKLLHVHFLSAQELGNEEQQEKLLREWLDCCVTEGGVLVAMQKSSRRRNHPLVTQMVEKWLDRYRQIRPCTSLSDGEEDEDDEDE
How it was run: as §1

YOD1 = biological target: T5, YOD1 (UniProt Q5VVQ6)
T5 sequence (whole entry): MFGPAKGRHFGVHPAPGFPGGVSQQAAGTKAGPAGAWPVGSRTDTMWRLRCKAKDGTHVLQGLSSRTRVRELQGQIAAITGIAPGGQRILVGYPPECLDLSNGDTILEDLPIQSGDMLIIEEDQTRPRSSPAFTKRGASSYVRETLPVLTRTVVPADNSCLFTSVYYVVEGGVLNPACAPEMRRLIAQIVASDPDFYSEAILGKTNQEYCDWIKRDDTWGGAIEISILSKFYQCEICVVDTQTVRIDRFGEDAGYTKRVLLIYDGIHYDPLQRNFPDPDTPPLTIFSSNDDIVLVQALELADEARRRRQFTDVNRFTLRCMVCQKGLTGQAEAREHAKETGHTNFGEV
How it was run: as §1

Measured: log2 ratio of Biotin-Ahx-Ub-VS probe labelling

Chain of USP9X (Q93008 whole entry, the tested form may be a part): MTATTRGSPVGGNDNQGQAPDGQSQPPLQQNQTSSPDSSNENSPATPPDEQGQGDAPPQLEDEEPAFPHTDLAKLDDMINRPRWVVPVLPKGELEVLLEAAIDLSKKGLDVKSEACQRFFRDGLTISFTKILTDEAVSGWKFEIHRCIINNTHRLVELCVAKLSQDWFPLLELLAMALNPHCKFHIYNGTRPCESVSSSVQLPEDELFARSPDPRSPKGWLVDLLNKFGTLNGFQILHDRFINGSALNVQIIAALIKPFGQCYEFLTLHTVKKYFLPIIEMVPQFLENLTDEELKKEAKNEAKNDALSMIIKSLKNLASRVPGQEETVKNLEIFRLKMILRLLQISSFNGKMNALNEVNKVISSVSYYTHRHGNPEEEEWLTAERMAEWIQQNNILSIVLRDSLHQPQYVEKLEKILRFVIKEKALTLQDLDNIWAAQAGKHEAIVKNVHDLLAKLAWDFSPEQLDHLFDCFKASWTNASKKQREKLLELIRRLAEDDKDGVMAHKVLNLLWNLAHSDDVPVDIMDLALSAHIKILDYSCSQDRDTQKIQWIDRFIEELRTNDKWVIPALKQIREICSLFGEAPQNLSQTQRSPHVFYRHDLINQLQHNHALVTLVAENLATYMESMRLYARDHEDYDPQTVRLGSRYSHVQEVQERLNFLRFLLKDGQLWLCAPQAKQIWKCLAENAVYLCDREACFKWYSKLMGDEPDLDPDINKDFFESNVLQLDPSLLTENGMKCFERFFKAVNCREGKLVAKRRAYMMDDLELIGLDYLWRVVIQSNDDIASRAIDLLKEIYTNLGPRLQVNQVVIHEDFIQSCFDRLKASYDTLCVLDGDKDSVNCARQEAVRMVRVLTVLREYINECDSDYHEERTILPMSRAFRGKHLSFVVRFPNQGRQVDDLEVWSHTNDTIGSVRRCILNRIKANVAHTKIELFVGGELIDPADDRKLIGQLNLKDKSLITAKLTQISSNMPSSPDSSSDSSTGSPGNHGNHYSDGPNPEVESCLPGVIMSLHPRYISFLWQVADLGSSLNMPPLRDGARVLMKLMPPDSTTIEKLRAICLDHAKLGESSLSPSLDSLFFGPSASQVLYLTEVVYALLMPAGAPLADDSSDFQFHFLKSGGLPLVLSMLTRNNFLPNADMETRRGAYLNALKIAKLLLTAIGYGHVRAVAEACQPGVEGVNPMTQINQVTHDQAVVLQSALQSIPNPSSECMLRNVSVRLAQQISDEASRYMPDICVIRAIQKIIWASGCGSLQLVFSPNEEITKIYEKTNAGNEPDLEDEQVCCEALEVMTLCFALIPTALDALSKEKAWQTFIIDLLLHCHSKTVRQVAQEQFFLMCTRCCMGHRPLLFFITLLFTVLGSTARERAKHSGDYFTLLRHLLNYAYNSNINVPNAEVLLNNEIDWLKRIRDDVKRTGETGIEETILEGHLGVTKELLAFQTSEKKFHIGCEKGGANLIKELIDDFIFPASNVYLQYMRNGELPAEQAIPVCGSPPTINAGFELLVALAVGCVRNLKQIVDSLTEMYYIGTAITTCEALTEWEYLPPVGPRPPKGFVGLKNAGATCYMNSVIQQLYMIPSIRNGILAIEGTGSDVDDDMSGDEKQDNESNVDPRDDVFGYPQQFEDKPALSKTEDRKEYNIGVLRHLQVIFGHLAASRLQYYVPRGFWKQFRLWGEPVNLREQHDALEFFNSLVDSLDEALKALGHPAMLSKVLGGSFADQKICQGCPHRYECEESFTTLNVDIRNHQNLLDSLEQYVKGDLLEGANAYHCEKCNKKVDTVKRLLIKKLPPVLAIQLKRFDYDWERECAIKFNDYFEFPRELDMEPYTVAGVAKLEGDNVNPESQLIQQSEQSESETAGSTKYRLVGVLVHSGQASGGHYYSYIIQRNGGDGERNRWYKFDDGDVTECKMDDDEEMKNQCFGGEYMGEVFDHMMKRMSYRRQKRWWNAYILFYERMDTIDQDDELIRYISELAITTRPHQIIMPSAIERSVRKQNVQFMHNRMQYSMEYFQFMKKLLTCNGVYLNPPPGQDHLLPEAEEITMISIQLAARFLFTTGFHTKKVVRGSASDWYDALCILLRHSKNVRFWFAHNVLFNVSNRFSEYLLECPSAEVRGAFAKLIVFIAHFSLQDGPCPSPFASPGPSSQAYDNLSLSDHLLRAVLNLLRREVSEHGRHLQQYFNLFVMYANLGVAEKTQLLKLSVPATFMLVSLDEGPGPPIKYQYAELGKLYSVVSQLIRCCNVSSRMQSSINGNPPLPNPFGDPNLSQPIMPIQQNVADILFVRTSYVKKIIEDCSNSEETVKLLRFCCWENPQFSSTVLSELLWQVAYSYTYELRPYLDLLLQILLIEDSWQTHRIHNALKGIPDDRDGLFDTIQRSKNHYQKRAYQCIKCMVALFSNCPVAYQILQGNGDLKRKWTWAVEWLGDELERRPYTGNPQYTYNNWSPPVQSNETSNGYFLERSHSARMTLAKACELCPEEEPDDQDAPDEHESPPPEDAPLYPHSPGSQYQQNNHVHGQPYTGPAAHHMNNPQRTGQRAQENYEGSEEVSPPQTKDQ
Chain of UniProt O00487 (O00487 whole entry): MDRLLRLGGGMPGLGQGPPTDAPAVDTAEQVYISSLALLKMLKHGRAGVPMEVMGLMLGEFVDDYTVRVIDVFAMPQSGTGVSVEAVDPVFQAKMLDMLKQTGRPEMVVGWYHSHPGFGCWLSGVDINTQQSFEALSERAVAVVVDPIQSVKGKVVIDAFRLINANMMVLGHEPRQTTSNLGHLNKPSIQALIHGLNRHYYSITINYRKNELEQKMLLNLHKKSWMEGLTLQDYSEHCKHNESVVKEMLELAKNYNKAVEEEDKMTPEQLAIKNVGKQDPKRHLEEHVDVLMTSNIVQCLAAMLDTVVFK
Chain of UniProt P51784 (P51784 whole entry): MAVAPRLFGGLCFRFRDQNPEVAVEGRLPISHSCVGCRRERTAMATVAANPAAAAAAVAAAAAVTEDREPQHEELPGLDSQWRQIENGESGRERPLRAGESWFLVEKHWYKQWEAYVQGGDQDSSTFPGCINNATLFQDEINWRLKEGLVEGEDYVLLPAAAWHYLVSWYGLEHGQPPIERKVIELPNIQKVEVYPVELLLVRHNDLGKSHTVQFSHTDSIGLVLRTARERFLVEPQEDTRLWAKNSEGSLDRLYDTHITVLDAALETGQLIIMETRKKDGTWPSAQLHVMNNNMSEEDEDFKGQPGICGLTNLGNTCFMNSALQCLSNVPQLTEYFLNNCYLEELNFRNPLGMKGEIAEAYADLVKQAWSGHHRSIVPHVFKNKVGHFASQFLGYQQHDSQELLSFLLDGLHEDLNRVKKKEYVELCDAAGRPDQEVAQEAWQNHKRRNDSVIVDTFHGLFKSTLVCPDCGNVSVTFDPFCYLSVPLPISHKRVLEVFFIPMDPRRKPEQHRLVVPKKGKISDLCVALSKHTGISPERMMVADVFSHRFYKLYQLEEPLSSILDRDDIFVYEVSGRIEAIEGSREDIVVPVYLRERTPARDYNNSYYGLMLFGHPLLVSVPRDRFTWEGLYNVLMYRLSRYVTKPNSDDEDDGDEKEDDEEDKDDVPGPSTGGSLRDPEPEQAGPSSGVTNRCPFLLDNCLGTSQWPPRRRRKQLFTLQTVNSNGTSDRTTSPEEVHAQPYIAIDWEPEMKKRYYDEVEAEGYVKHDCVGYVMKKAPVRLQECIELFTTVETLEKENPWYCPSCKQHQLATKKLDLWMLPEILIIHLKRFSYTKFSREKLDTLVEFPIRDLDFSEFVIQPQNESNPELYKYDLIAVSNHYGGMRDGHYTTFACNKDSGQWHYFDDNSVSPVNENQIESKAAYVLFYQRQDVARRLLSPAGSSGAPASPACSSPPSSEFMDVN

O=C(CN1CCN(C(=O)CCl)CC1)Nc1cccc(F)c1
inactive: USP9X -0.429 | UniProt O00487 0.0211 | UniProt O00507 0.00838 | UniProt P51784 -0.0576 | UniProt Q5T2D3 -0.264 | UniProt Q8TE49 -0.292 | UniProt Q9P2H5 -0.486 | UniProt Q9UGI0 -0.37 | YOD1 0.0312
